Inhibition data for 103 compounds are collected here from PubChem BioAssay AID1259343 (VanderVen Lab, College of Veterinary Medicine, Cornell …, 2017).

Hit rate of the full screen: of about 6,200 compounds, about 2,900 (47%) were called active. So high a share suggests a set chosen from earlier hits. Some of the results follow. Unmarked numbers belong to inactive results. Rule as the data show it: active = inhibition above about 50%; inactive = the rest.

The nature of this experiment: Mycobacterium tuberculosis growth inhibition, primary screen (AID 1259343). The settings on record: inhibition: at 10 µM, active compounds read high; outcome: 10 uM.
As usually defined, the inhibition is the relative decrease from the control value, in per cent. On to `CC(C)(C)c1ccc(C(=O)N2CCC2(C)C(=O)Nc2cccc3c2CCCC3)cc1` (stereo not drawn), for which the inhibition was 0.45%.
With `N#Cc1ccc(OS(=O)(=O)c2cccs2)cc1`, the inhibition is 51.7% (active).
In the case of `O=C(c1ccc2ccccc2c1)C1CCCN(S(=O)(=O)Cc2ccccc2)C1` (stereo not drawn) it was 23.8%; in that of `Cc1nc(N)sc1N=Nc1cc(C(F)(F)F)ccc1Cl`, 18.3%; in that of `CC(Sc1nnc(-c2ccc(Br)cc2)o1)C(N)=O` (stereo not drawn), 86% (active).
For `O=S(=O)(c1cccc(Cl)c1Cl)N1CCc2sccc2C1` the value was 17.2%; for `c1ccc(Cn2nnc3c(Sc4ncco4)ncnc32)cc1`, 68.9% (active); for `O=c1ccc(-c2ccc(F)cc2)nn1Cc1ccc(C(F)(F)F)cc1`, 20%.
As for `N#Cc1ccccc1-c1ccc(COc2coc(CN3CCN(C(=O)c4ccc([N+](=O)[O-])o4)CC3)cc2=O)cc1`, the inhibition was 102% (active).
Regarding `CCn1c(O)c(C=NC2CCCCCC2)c(=O)n(CC)c1=S`, the inhibition was 102% (active).
For the compound `COc1cccc(-c2ccccc2NC(=O)C2CCN(Cc3cc4ccccc4[nH]3)CC2)c1`, the inhibition is 17.3%.
For `CCCS(=O)(=O)Oc1ccc([N+](=O)[O-])cc1-c1nc2ccccc2o1` the value was 99.4% (active); for `CCOC(=O)C1(CCOc2ccccc2)CCN(Cc2nc(C(C)C)cs2)CC1`, “inactive”.
With `N#Cc1sc(-c2cccc(Cl)c2)cc1N`, the inhibition is 42.5%.
In the case of `CCN(CC)CCNC(=O)c1cc(NC(=O)Nc2cccc(Br)c2)ccc1N1CCCCC1` it was 39.5%; in that of `CCCCCCCCNC(C)C(O)c1ccc(SC(C)C)cc1` (stereo not drawn), 3.63%; in that of `Cc1ccc(NC(=O)Cc2ccc(OC(F)F)cc2)cc1F`, 48.2%.
For `Fc1ccc(Oc2ccc3c(C4CC4)noc3n2)cc1`, the inhibition is 6.82%.
As to `N#CCSc1nc2c(c(C3CC=CCC3)c1C#N)CCC2` (stereo not drawn), the inhibition was 66.1% (active).
In the case of `C#CCN(CC=C)Cc1nc(-c2ccc(OCC)cc2)oc1C` it was -15.4%; in that of `O=C(NCC1CCCc2ccccc21)c1ccccn1` (stereo not drawn), 3.26%.
In the case of `O=C(Nc1nc(-c2ccc(Br)s2)cs1)c1ccc(Br)s1` it was 81.8% (active); in that of `FC(F)(F)c1ccc(Sc2ncccn2)nc1`, -12%.
Consider `Cc1ccc(-c2csc3nc[nH]c(=S)c23)cc1C`, for which the inhibition was 31.2%.
For `Cc1nc(N)sc1N=Nc1cccc2ccccc12` the value was 4.08%; for `CN(C)[C@@H]1C(=O)C(C(N)=O)=C(O)[C@@]2(O)C(=O)C3=C(O)c4c(O)cccc4[C@@](C)(O)[C@H]3C[C@@H]12`, 60.8% (active).
For `Cc1ccccc1C(=O)Nc1cc(-c2ccco2)nn1-c1nc(C)c(C)c(=O)[nH]1`, the inhibition was -10.1%.
Turning to `CNc1cnc(-c2ccc(O)cc2C)cn1`, the inhibition is 9.26%.
In the case of `N#Cc1cccc(NCc2c(F)cccc2Cl)c1` it was 30.2%; in that of `Cc1sc2ncnc(NC3CCCCC3C)c2c1C` (stereo not drawn), 84.5% (active); in that of `CC1CCN(S(=O)(=O)NC(C)c2ccc(F)cc2)CC1` (stereo not drawn), 17.4%.
In the case of `CN(C1CCCCC1)S(=O)(=O)N1CCc2ccccc21` it was 98.1% (active); in that of `Cc1ccn2c(=O)nc(SCCc3ccccc3)nc2c1`, 88.3% (active); in that of `COCC(C)Nc1ncnc2c1c(-c1ccccc1)cn2-c1ccc(F)cc1` (stereo not drawn), 72.1% (active).
Turning to `Cc1oc(-c2ccc(F)cc2F)nc1CN(C)Cc1ccccc1C(F)(F)F`, the inhibition is 30.1%.
Turning to `Cc1nc(CSCC(=O)Nc2ccc(C)c(Cl)c2)no1`, the inhibition was 39.4%.
Turning to `Cc1cc(NC(=O)C2(C)CCOCC2)nc(C(C)C)n1`, the inhibition was -0.19%.
For `C/C=C/c1c(F)c(F)c(Oc2ccc(C=O)cc2)c(F)c1F`, the inhibition was 88.6% (active).
In the case of `CC(C)NS(=O)(=O)Cc1ccc(CNC(=O)Nc2ccc(-c3ccccc3)cc2)cc1`, the inhibition was -37.3%.
`CCOC(=O)c1c(NC(=O)c2c(F)c(F)c(F)c(F)c2F)sc2c1CCN(c1ccc(Cl)nc1)C2`: the inhibition was 61.8% (active).
In the case of `COc1ccc2c(=O)c3c(oc2c1)C(=O)N(c1nccs1)C3c1ccc(C(C)(C)C)cc1` (stereo not drawn) it was 5.45%; in that of `O=C1c2ccc([N+](=O)[O-])cc2C(=O)N1CNc1ccc2c(c1)oc1ccccc12`, 86.3% (active); in that of `CC(C)[C@H](CNC(=O)[C@@H](NC(=O)c1cccc(-c2ccccc2)n1)[C@@H](C)O)B(O)O`, 23.9%.
In the case of `Cc1ccc(-n2cc(-c3ccccc3)c3c(NCCCO)ncnc32)cc1` it was 24.3%.
Regarding `O=C(Nc1ccc(-c2cscn2)cc1)C1CCCN(Cc2ccon2)C1` (stereo not drawn), the inhibition result is “inactive”.
As to `O=c1[nH]c(=S)[nH]nc1-c1ccc(F)c(F)c1`, the inhibition was 80.3% (active).
Regarding `CCN1C(=O)SC(Nc2ccc(C)c(Cl)c2)C1=O` (stereo not drawn), the inhibition was 96.3% (active).
On to `O=C(NC1CCCCC1)c1c(O)nc2ccccn2c1=O`, for which the inhibition is 42.4%.
In the case of `O=C(CCc1ccccc1)C1CCCN(Cc2nc(CC3CC3)no2)C1` (stereo not drawn), the inhibition entry is “inactive”.
For `CCCCc1ccc(NC2=NC(C)(C)CS2)cc1` the value was 89.8% (active); for `O=C(CCc1nnc(Cc2ccc(-c3ccccc3)cc2)o1)NC1CCc2ccccc21` (stereo not drawn), 62% (active); for `Cc1cc(OCC2CN(C(=O)Cc3ccc4c(c3)OCO4)CCO2)ccc1Cl` (stereo not drawn), 65.7% (active).
For `COc1ccccc1OC(C)c1nc(Cc2cccc(C(F)(F)F)c2)no1` (stereo not drawn) the value was 36.2%; for `O=c1cc(O)c2sc3nc(C4CC4)cc(C(F)(F)F)c3c2[nH]1`, 38.2%.
With `COC(=O)C1=C(C)N(C)C(=O)C12c1ccccc1-c1oc(N)nc12` (stereo not drawn), the inhibition was 58.3% (active).
For `CCOc1ccc(OCCOc2ccccc2[N+](=O)[O-])cc1` the value was 97.3% (active); for `CC(=O)O[C@@H]1C[C@@]2(C)[C@H](c3ccoc3)C[C@H]3O[C@]32[C@]2(C)C(=O)C(O)=C3C(C)(C)C(=O)C=C[C@]3(C)C12` (stereo partly drawn), 94.8% (active); for `CN(Cc1ccccc1)C(=O)c1ccc(Nc2nc(C(N)COCc3ccccc3)cs2)nc1` (stereo not drawn), 97.6% (active).
For `Cc1ccc(NC2CCCN(C(=O)c3cccs3)C2)cc1C` (stereo not drawn) the value was 59.6% (active); for `Cc1cccc(C)c1NC(=O)CN(C)c1cnn(Cc2ccccc2)c(=O)c1Cl`, 32.3%; for `COc1cccc(Nc2nccc3c2cc(-c2ccccc2)n3C)c1`, 87.3% (active).
For the compound `Cc1nn(-c2ccccc2)c2[nH]cc(C(=O)NCc3ccccc3)c(=O)c12`, the inhibition was 51.6% (active).
As to `Cc1ccc(NC2=CC(=O)c3sc(C)nc3C2=O)cc1`, the inhibition is 99.8% (active).
Regarding `CN1CCc2c(sc(NC(=O)c3ccco3)c2-c2nc3ccccc3s2)C1`, the inhibition entry is “inactive”.
In the case of `CCc1c(C)nc(-n2nc(C)cc2NC(=O)/C=C/c2ccc(OC)c(OC)c2)[nH]c1=O`, the inhibition is 99.3% (active).
For the compound `Cc1nc2ccccc2c(=O)n1NC(=S)NC(=O)c1ccc(Br)cc1`, the inhibition was 40.8%.
In the case of `Fc1ccccc1Cc1noc(CN2CC[C@@H]3CCCC[C@H]3C2)n1` it was 74.6% (active).
In the case of `O=c1c2ccccc2[nH]c(=S)n1C1CCCC1`, the inhibition is 90.2% (active).
For the compound `CC(NC(=O)C=Cc1cccs1)C1CC2CCC1C2` (stereo not drawn), the inhibition is 36.7%.
In the case of `Cc1cc(=O)[nH]c(-n2nc(C)cc2NC(=O)COc2ccc(F)cc2)n1` it was 99.8% (active).
In the case of `O=C1N(c2ccc3c(c2)OCO3)C(c2cccc(F)c2)C1(F)F` (stereo not drawn), the inhibition is 27%.
`Clc1ccc2nnc(-c3ccc(Br)cc3)n2n1`: the inhibition is 68.1% (active).
In the case of `C=CCN(C(=O)c1cccc(OC)c1)c1nc2ccccc2s1` it was -37.8%.
Take `COc1cc(C=Nc2ccc(I)cc2)cc(OC)c1OC`: the inhibition was 75.7% (active).
Consider `Cc1c(CCCl)c(Cl)n2c(nc3ccccc32)c1C#N`, for which the inhibition is 56.3% (active).
In the case of `O=C(Nc1ccc(SC(F)F)cc1)c1ccc(-n2cncn2)cc1`, the inhibition is 52.4% (active).
For `CN(Cc1nc(-c2ccc(C(F)(F)F)cc2)no1)CC(O)c1ccccc1` (stereo not drawn) the value was 84.5% (active).
With `Cc1nc(C)c(Cc2ccccc2Cl)c(N2CCN(C(=O)c3cccc(Br)c3)CC2)n1`, the inhibition is 29.3%.
For `CN1c2ccccc2-c2nc3ccccc3n2C1c1ccco1` (stereo not drawn) the value was 24.8%; for `CN(Cc1ccc2ccccc2c1)C(=O)COc1ccccc1F`, 38.5%.
In the case of `c1ccc(NC2CCCN(Cc3ccc4nsnc4c3)C2)cc1` (stereo not drawn) it was 65.6% (active); in that of `Cc1cccc2c(=O)n(CC(=O)NCCc3cccc(F)c3)cnc12`, 25.4%.
In the case of `O=[N+]([O-])c1ccc(-c2nc(N=Nc3ccc(O)cc3)n[nH]2)cc1` it was 84.3% (active).
As to `NC(=S)NN=Cc1ccc(Cl)cc1Cl`, the inhibition is 86% (active).
`COC(=O)c1ccc(NS(=O)(=O)c2ccccc2Br)s1`: the inhibition is 43.4%.
`CCOC(=O)Cn1c(=NC(=O)c2ccccc2[N+](=O)[O-])sc2cc(C(C)C)ccc21`: the inhibition is 3.22%.
Regarding `CCCc1cc(=O)[nH]c(-n2nc(C)cc2NC(=O)C2c3ccccc3Oc3ccccc32)n1`, the inhibition was 99% (active).
Consider `CCOC(=O)NC(=O)COC(=O)C1(Cc2ccccc2)CCCCC1`, for which the inhibition was 51.4% (active).
For `COc1ccc(N=c2scc(-c3cc4ccccc4o3)n2CC2CCCO2)cc1` (stereo not drawn), the inhibition is 77% (active).
For `CCCCCCNC(N)=S` the value was 72.8% (active).
For `COc1cc(C=Cc2ccc3ccccc3n2)cc(Cl)c1OC` the value was 26.8%.
With `Cc1csc(Sc2ccc(NC(=O)C3CCC3)c(C)c2)n1`, the inhibition is 33.2%.
With `Cc1ccc(OCCN(C)c2ccccc2)cn1`, the inhibition is -0.64%.
In the case of `Cc1cc(=O)[nH]c(-n2nc(C3CC3)cc2NC(=O)c2cc3ccccc3o2)n1` it was -20.2%; in that of `CCc1c(C)nc(-n2nc(C)cc2NC(=O)c2ccco2)[nH]c1=O`, 100% (active); in that of `Cc1ccc(Sc2ccc(NC(=O)C3=COCCO3)cc2)cc1C`, 33.3%.
`O=S(=O)(/C=C/c1ccccc1)NC1CCCCC1`: the inhibition was 17%.
For `CC(C)(CNC(=O)Nc1nc2c(s1)CCCC2)c1cccs1` the value was 1.49%; for `CN(Cc1ccc2nsnc2c1)Cc1nc(-c2ccc3c(c2)OCO3)no1`, 84.1% (active); for `CC(NC(=O)CCl)c1cccc2ccccc12` (stereo not drawn), 86.2% (active).
In the case of `Cc1cc(NC(=O)c2ccco2)n(-c2nc3c(c(=O)[nH]2)CCC3)n1` it was 101% (active); in that of `COc1cc(C(=O)NC2CCOc3ccccc32)cc2c1OCCO2` (stereo not drawn), 41.9%; in that of `COCc1nc(NCCC2=CCCCC2)c2cnn(C)c2n1`, -33.4%.
